# Reference: PubChem BioAssay AID504339 (National Center for Advancing Translational Sciences (NCATS), 2011)
# The campaign covered roughly 390,000 compounds. About 17,000 (4.4%) were called active. Roughly 8% stayed inconclusive and do not appear here. This excerpt belongs to a sample that is enriched for actives. Unmarked numbers belong to inactive results. Calls follow the shape of the dose curve; as a rule, active = well fitted inhibition curve with a large enough effect; inconclusive = small, poorly fitted or top-dose-only effect; inactive = no such curve, though single readings can be large or run the other way.
# Target: Lysine-specific demethylase 4A (Homo sapiens) (UniProt O75164)
# Sequence (O75164 whole entry, looked up, the tested form may be a part): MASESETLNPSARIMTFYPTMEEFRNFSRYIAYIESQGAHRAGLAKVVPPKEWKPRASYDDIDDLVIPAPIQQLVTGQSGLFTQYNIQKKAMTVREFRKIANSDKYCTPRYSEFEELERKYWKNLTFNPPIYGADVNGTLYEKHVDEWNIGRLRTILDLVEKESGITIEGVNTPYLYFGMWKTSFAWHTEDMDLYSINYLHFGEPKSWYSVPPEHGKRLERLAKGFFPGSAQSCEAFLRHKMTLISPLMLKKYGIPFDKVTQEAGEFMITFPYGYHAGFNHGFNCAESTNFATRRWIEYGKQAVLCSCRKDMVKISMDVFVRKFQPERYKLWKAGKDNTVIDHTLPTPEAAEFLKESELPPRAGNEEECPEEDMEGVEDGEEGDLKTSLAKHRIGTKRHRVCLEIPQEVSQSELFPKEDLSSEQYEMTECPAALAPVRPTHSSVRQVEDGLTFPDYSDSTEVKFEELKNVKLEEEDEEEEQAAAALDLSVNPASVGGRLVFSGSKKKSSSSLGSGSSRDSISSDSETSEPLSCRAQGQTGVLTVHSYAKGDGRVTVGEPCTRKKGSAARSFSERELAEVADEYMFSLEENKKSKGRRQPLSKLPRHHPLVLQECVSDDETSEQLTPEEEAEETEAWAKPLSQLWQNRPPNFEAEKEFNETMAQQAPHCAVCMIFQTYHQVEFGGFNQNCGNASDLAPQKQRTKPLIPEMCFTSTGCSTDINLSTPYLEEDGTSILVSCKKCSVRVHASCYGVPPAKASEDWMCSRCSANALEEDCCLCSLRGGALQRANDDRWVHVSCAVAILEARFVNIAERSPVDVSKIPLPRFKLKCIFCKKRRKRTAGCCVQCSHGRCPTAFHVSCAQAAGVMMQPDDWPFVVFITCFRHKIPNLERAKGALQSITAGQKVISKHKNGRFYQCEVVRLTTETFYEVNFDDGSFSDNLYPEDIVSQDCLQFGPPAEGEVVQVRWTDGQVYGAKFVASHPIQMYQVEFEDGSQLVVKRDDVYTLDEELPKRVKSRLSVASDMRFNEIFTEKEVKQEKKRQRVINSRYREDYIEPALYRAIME
# Experiment: qHTS Assay for Inhibitors of JMJD2A-Tudor Domain; also: nearly all actives have a fitted effect of over 50% in size
# Settings: AlphaScreen JMJD2A-Tudor / H3K4me3 peptide binding; series mostly up to 114 µM; activity change, negative = inhibition: at the top concentration
# % is scaled to controls: 0 for no effect and ±100 for the full control effect; potency is read from the fitted curve at half-maximal effect.
Structure (SMILES),"activity change, negative = inhibition [%]",Potency
COc1ccccc1NC(=O)CN1C(=O)c2ccccc2Sc2ccc(C(=O)N3CCCC3)cc21,-18.3,–
CCC(C)Nc1oc(-c2ccc(COc3ccc(Cl)cc3)o2)nc1C#N (stereo not given),-23.2,–
CCOC(=O)c1c(C)oc2nc(C)nc(N(CC(C)C)CC(C)C)c12,-5.5,–
Cc1oc2c(c1C(=O)N1CCOCC1)C(=O)c1ccccc1C2=O,-5.52,–
Cc1[nH]n(-c2ccccc2)c(=O)c1CCOC(=O)c1ccc(C(F)(F)F)cc1,-10.1,–
CCCN1CCN(CCCNC(=O)c2cnn(-c3ccc(C)cc3)c2-n2cccc2)CC1,-21.7,–
O=C(O)C(c1ccccc1)N1C(=O)/C(=C\c2ccc(-c3cccc(Cl)c3)o2)SC1=S (stereo not given),–,20 µM (active)
COc1ccc(OC)c(NC(=O)CCN2CCC(C)CC2)c1,-24.4,–
O=C(c1cc2c(s1)CCC2)N1CCN(c2ccccc2)CC1,–,20 µM (active)
COc1ccc(Cn2c(C(=O)O)c(CNCc3cccc(OC)c3)c3ccc(C)cc32)cc1,-27.9,–
COC(=O)c1ccc(N2CCOCC2)c(NC(=O)c2ccc3c(c2)OCCO3)c1,-0.69,–
CCOc1ccc(NC(=O)c2cn(C3CCCCC3)c(=O)c3c2c2ccccc2n3C)cc1,-11,–
O=C(NC1CC(=O)N(c2ccc(F)cc2)C1)c1cccs1 (stereo not given),1.62,–
CCC1CCCCN1Cc1c(O)ccc2c(=O)c(Oc3ccccc3Cl)c(C(F)(F)F)oc12 (stereo not given),-3.78,–
COc1ccc(OC)c(CCNC(=O)CCCn2c(=O)c3cccn3c3cccnc32)c1,-6.23,–
CCOCCCNC(=O)c1c(NC(=O)Cc2coc3c(C)c(C)ccc23)sc2c1CCC2,-26.7,–
Cc1ccc(NC(=O)c2cc3cc(C)ccc3n2C)cc1,-7.95,–
Cc1cccc(C(=O)OC(C)CN2CCCC2)c1 (stereo not given),9.18,–
COc1ccc(-c2nn(-c3ccccc3)cc2CN2CCCO2)c(F)c1,-26,–
COc1ccccc1CNc1ccc(-c2nc(-c3ccccc3C)no2)cc1[N+](=O)[O-],-5.3,–
Cc1cccc(N=Nc2c(O)[nH]c3ccc(F)cc23)c1,-18.8,–
Cc1cc(C)cc(C(=O)NC2C(=O)N3C(C(=O)O)=C(CSc4nnc(C)s4)CSC23)c1 (stereo not given),–,79.4 µM (active)
O=C(Nc1ccccc1)N1CCC(C(=O)N2CCN(Cc3ccccc3)CC2)CC1,-11.3,–
COc1ccccc1CNCc1ccc(C(=O)O)s1,-5.03,–
O=C(c1ccco1)N(Cc1nc2ccccc2c(=O)[nH]1)C1CCCC1,-5.22,–

Structure (SMILES),"activity change, negative = inhibition [%]",Potency
COc1ccccc1C1=Nc2cccc3cccc(c23)N1,–,50.1 µM (active)
CCCn1c2ccccc2c2cnn(CC(=O)NCC3CCN(Cc4ccc(C)cc4)CC3)c(=O)c21,-28.4,–
Cc1cc(C)cc(NC(=O)Cc2csc(C)n2)c1,-19.5,–
C#CCOCCOCCOCCNc1nc(N2CCN(C(=O)C([C@@H](C)CC)n3cc(C(N)COC(=O)C(F)(F)F)nn3)CC2)nc(N2CCN(C(=O)[C@H](CCCCN)n3cc(C(N)CC(C)C)nn3)CC2)n1 (stereo not given in full),–,56.2 µM (active)
COc1cc(/C=C2/SC(=S)N(Cc3ccccc3)C2=O)cc(OC)c1O,–,3.55 µM (active)
CC(C)(C)OC(=O)N1CCC(c2c(C(=O)NCCc3ccsc3)cnn2-c2ccc(F)cc2F)CC1,-30.7,–
CCOc1ccc(NC(=O)CCS(=O)(=O)c2cccc3nsnc23)cc1,-25,–
COc1ccc(CSc2nnnn2-c2ccc(C(=O)O)cc2)cc1,4.63,–
Cc1ccc2ncc(C(=O)Nc3ccc(OC(F)(F)F)cc3)c(=O)n2c1,-2.55,–
COc1ccc(C2=Nn3c(nnc3-c3ccccc3O)SC2)cc1,-17.9,–
O=C(CN1CCN(c2ccccn2)CC1)Nc1ccc(Br)cc1,-34.8,–
CC1CCN(C(=O)c2ccc3c(c2)NC(=O)CN3)CC1,-2.74,–
CC1=C(C(N)=O)C(c2ccc3c(c2)OCO3)n2nc(-c3cccc(C)c3)nc2N1 (stereo not given),-10.1,–
Cc1ccc(CN2CCN(c3ncccn3)CC2)c(C)c1,–,14.1 µM (active)
O=C(NC1=CC(=O)c2ccccc2C1=O)c1ccccc1,–,20 µM (active)
CCCN(C(=O)Cn1ncc2c([nH]c3ccc(C)cc32)c1=O)c1ccccc1C,-26.2,–
Cc1cc(NC(=O)CC(C)C)cc(-c2nc3ncccc3o2)c1O,-10.4,–
COc1cc(C2C(C(=O)c3cccs3)=C(O)C(=O)N2CCN2CCOCC2)ccc1OCCC(C)C (stereo not given),-16.8,–
O=C(COc1ccccc1[N+](=O)[O-])N/N=C/c1ccc[nH]1,-25.3,–
Cn1c(-c2sc3cc(C(F)(F)F)cnc3c2-c2ccccc2)n[nH]c1=S,-31.9,–
CCOC(=O)C1CCN(C(c2ccc(F)cc2)c2sc3nc(-c4ccco4)nn3c2O)CC1 (stereo not given),0,–
Cc1ccccc1CNC(=O)CCCn1nc(C)c2sc3ccccc3c2c1=O,-6.62,–
CCCCN(CC)CCCNC(=O)Cn1ncc2c([nH]c3ccc(C)cc32)c1=O,-26.9,–
COc1ccc(/C=C/C(=O)c2cc(Br)ccc(=O)c2O)cc1,–,31.6 µM (active)
Cc1cccc(C(=O)Nc2ccc(-c3nc4ccccc4s3)c(C)c2)c1,-17,–
